# From PubChem BioAssay AID504329 (Southern Research Specialized Biocontainment Screening …, 2011)
# About 1,000 (0.29%) of roughly 340,000 compounds were called active. Cut-off read from the data, not from the text of the source: inconclusive = inhibition above about 27% without an active follow-up result; inactive = below that. A selection follows. Measured potencies and affinities stand elsewhere.
# Test: NS1A inhibition, H1N1 influenza, cell based functional assay (AID 504329)
# Conditions: percent inhibition, at 12.5 µM, active compounds read high
row,Structure (SMILES),inhibition
1,C=CCn1c(SCC(=O)NCc2ccc3c(c2)OCO3)nnc1C1COc2ccccc2O1 (stereo not drawn),-2.53% (inactive)
2,CCC(C)[C@H](NC(=O)N1CCn2c1nc1ccccc12)C(=O)NCCc1ccccc1 (stereo partly drawn),4.3% (inactive)
3,COc1cccc(-c2ccc(NC(=O)C3CCCN(CCCn4nc(C)cc4C)C3)cc2)c1 (stereo not drawn),3.69% (inactive)
4,N#Cc1c(C(F)(F)F)cc(-c2ccccc2)n(N)c1=O,-8.39% (inactive)
5,O=C(Nc1ccon1)c1ccc(Cl)c(S(=O)(=O)N2CCCCC2)c1,-6.8% (inactive)
6,CCc1n[nH]c(=S)n1/N=C/c1ccccn1,-4.28% (inactive)
7,S=c1[nH]nc(C2CCCCC2)n1/N=C/c1ccccn1,-8.07% (inactive)
8,COc1cccc(CNC(=O)CSc2ccc(-c3cccs3)nn2)c1,5.92% (inactive)
9,COc1cccc(CNC(=O)CSc2ccc(-c3ccco3)nn2)c1,-0.85% (inactive)
10,O=C(CSc1ccc(-c2ccccn2)nn1)NCc1ccccc1,1.11% (inactive)
11,Cc1ccc(CNC(=O)CSc2ccc(-c3ccccn3)nn2)cc1,14.6% (inactive)
12,O=C(O)C1CCCCC1C(=O)Nc1ccc(S(=O)(=O)N2CCCCC2)cc1 (stereo not drawn),4.7% (inactive)
13,CCCC(C)C1(CC)C(=O)NC(=O)N=C1N (stereo not drawn),-9.22% (inactive)
14,O=C(NCc1cccnc1)c1ccccc1NS(=O)(=O)c1ccccc1,-3.37% (inactive)
15,CCOC(=O)C1CCCN(c2c(N3CCN(c4ccccn4)CC3)c(=O)c2=O)C1 (stereo not drawn),6.61% (inactive)
16,CCCCCOc1ccc(C(=O)NCCC(=O)NCCCC(=O)OCC)cc1,-5.18% (inactive)
17,CC1(C)CC(=O)C2=C(C1)Nc1ccccc1NC2c1ccc(F)c(F)c1 (stereo not drawn),-6.87% (inactive)
18,Cc1[nH][nH]c(=O)c1C(c1c(C)[nH][nH]c1=O)c1cn(Cc2ccc(Cl)c(Cl)c2)c2ccccc12,17.4% (inactive)
19,O=C(O)Cc1cn(Cc2ccc(F)cc2)c2ccccc12,5.18% (inactive)
20,COc1ccc(CNc2nc3ccccc3n2CCN2CCCCC2)cc1,8.37% (inactive)
21,CCN(CC)c1ccc(CNc2nc3ccccc3n2CCN2CCOCC2)cc1,5.53% (inactive)
22,CC(C)C[C@@H](CNCC(=O)[C@H](CC(C)C)NC(=O)c1[nH]cnc1C(=O)N[C@H](CN)CC(C)C)NC(=O)c1nc[nH]c1C(=O)N[C@@H](Cc1ccccc1)C(=O)O,-21.2% (inactive)
23,COC(=O)c1scc(C)c1NC(=O)c1ccccc1F,-2.27% (inactive)
24,COc1cccc(OC)c1C(=O)Nc1nnc(-c2ccc(F)cc2)s1,-7.27% (inactive)

row,Structure (SMILES),inhibition
1,CCN(CC)c1ccc2nc3ccccc3[n+](CC)c2c1,25.1% (inactive)
2,CCN(CC)c1ccc(/C=N/N(c2ccccc2)c2ccccc2)c(O)c1,-0.39% (inactive)
3,N#Cc1nc(COc2cccc(Cl)c2)oc1N1CCN(c2ccccc2)CC1,-10.8% (inactive)
4,CC(=O)Nc1c(O)c2ccccc2[nH]c1=O,-0.37% (inactive)
5,O=C1C(c2c(O)[nH]c3ccccc23)=Nc2ccccc21,4.56% (inactive)
6,COc1ccc(CCNC(=O)c2ccc(CS(=O)(=O)Cc3cccc(C)c3)o2)cc1OC,1.57% (inactive)
7,O=C(CN1C(=O)c2ccccc2C1=O)Nc1cccc(Cl)c1,-5.21% (inactive)
8,Nc1ccc2nc(-c3cccc(-c4nc5ccc(N)cc5[nH]4)n3)[nH]c2c1,16.6% (inactive)
9,Nc1ccc2cn[nH]c2c1,0.77% (inactive)
10,O=C(OCCn1c(=S)sc2ccccc21)c1ccccc1,-0.85% (inactive)
11,O=C(c1ccccc1)c1ccc(C(=O)N2CCOCC2)cc1,2.77% (inactive)
12,O=C(CSc1nnc(-c2cccnc2)o1)Nc1ccccn1,19% (inactive)
13,CC(=O)Nc1ccc(NC(=O)CSc2nnc(-c3cccnc3)o2)cc1,-1.5% (inactive)
14,CCOC(=O)C1CCCN(c2c(NCCc3ccc(S(N)(=O)=O)cc3)c(=O)c2=O)C1 (stereo not drawn),-1.2% (inactive)
15,Cc1ccc2c(CN(C)Cc3ccc(OC(F)F)cc3)cc(=O)oc2c1C,-13.7% (inactive)
16,CN(Cc1nccs1)C(=O)C1CCC(=O)N(Cc2ccccc2F)C1 (stereo not drawn),-7.1% (inactive)
17,COc1cccc(/C=C2\SC(=S)N(CCCC(=O)N3CCCCC3)C2=O)c1,13.4% (inactive)
18,COc1cccc(/C=C2\SC(=S)N(CCC(=O)N3CCCCC3)C2=O)c1,-7.67% (inactive)
19,S=c1[nH]c(-c2ccccc2)cs1,-8.02% (inactive)
20,S=c1[nH]cnc2scc(-c3ccccc3)c12,2.25% (inactive)
21,CCn1cc(C(=O)NCc2ccc(OC)cc2)c(=O)c2ccc(C)nc21,-3.98% (inactive)
22,O=C(NCCc1ccccc1)C(=O)NCC1CCCN1S(=O)(=O)c1ccccc1 (stereo not drawn),-2.99% (inactive)
23,CCN(CC)c1ccc(/C=C2\CCC(/C=C(/C#N)C(=O)Nc3ccccc3F)=C2N2CCOCC2)cc1,-9.82% (inactive)
24,N#C/C(=C/C1=C(N2CCOCC2)C(=C/c2ccc(Cl)cc2)/CC1)C(=O)Nc1ccccc1F,-12.3% (inactive)

row,Structure (SMILES),inhibition
1,CCN(CC)c1ccc(/C=C2\CCC(/C=C(\C#N)C(=O)Nc3ccccc3F)=C2N2CCOCC2)cc1,-0.77% (inactive)
2,N#C/C(=C\C1=C(N2CCOCC2)C(=C\c2ccc(Cl)cc2)/CC1)C(=O)Nc1ccccc1F,8.68% (inactive)
3,CCOc1cccc(C2C(C(=O)c3ccc(C)o3)=C(O)C(=O)N2c2nnc(C)s2)c1 (stereo not drawn),3.08% (inactive)
4,CC1(c2ccccc2)NC(=O)N(NC(=O)COC(=O)c2cc(Br)ccc2O)C1=O (stereo not drawn),-5.16% (inactive)
5,O=C(NCCN1CCCCC1)c1ccc(Cl)nc1Cl,-3.64% (inactive)
6,Cc1ccc(S(=O)(=O)Nc2cccc3ncccc23)cc1,-4.33% (inactive)
7,Cc1ccc(S(=O)(=O)Nc2cccc3cccnc23)cc1,-11% (inactive)
8,Cc1ccc(S(=O)(=O)Nc2ccc(O)c3cccnc23)cc1,-4.48% (inactive)
9,Cc1ccc(S(=O)(=O)Nc2cc(Cl)c(O)cc2C)cc1,6.58% (inactive)
10,Cc1nn(-c2ccccc2)c(C)c1/C=C/C(=O)OCC(=O)Nc1ncc(Cl)cc1Cl,-0.68% (inactive)
11,CCc1ccc2[nH]c(C)c(CN3CCCCCC3)c(=O)c2c1,6.48% (inactive)
12,Cc1ccc(NC(=O)CSc2nnc(-c3ccco3)o2)cc1,5.76% (inactive)
13,Cc1cc(NC(=O)CSc2nnc(-c3ccccc3)o2)no1,14% (inactive)
14,O=C(O)c1ccc(N(c2ccccc2)c2ccccc2)cc1,-2.79% (inactive)
15,Nc1ccc(-c2ccccc2)cc1,-0.13% (inactive)
16,Cc1ccc(C(=O)Nc2ccc(N3CCN(C(=O)c4ccco4)CC3)cc2)cc1,-1.89% (inactive)
17,S=C1NC2(CCCCC2)N=C1c1ccccc1,-4.42% (inactive)
18,S=C1NC2(CCCCCC2)N=C1c1ccccc1,6.12% (inactive)
19,CC(=O)Nc1nonc1-c1nc2ccccc2n1CC1CC1,6.72% (inactive)
20,O=C(CSc1nnc(SCc2ccc(Cl)cc2)s1)N/N=C/c1ccc(C(=O)O)cc1,-0.08% (inactive)
21,CC1CCN(S(=O)(=O)c2ccc3c(c2)N(CC(=O)N(C)Cc2ccco2)C(=O)CO3)CC1,3.45% (inactive)
22,N#C/C(=C/c1cn(-c2ccccc2)nc1-c1cccc(OCc2ccccc2)c1)C(=O)NCCCn1ccnc1,-3.98% (inactive)
23,CCOc1cccc(-c2nn(-c3ccccc3)cc2/C=C(/C#N)C(=O)NCCCn2ccnc2)c1,6.31% (inactive)
24,CCCOc1cccc(-c2nn(-c3ccccc3)cc2/C=C(\C#N)C(=O)NCCCn2ccnc2)c1,1.02% (inactive)

row,Structure (SMILES),inhibition
1,O=C(NCCCn1ccnc1)c1cn(-c2ccccc2)nc1-c1ccc(F)cc1,6.07% (inactive)
2,CC(C)C(=O)Nc1cccc(C(=O)Nc2cc([N+](=O)[O-])ccc2F)c1,-8.76% (inactive)
3,COc1ccc(C(=O)O/N=C(\N)c2ccc(Cl)cc2)cc1,2.64% (inactive)
4,CN1CCCN(C(=O)CNC(=O)c2ccccc2F)CC1,-1.28% (inactive)
5,Cc1c(C(C)(C)C)sc(=NC(=O)c2ccccc2O)n1C,-24.8% (inactive)
6,Nc1[nH]c(N=NC(=O)c2ccccc2)c2ccccc12,19% (inactive)
7,Nc1[nH]c(N=NC(=O)c2ccc(Cl)cc2)c2ccccc12,10.9% (inactive)
8,Nc1[nH]c(N=NC(=O)c2ccc(F)cc2)c2ccccc12,12.2% (inactive)
9,CC(=O)N=Nc1[nH]c(N)c2ccccc12,-6.73% (inactive)
10,Cc1ccc(N2CC(C(=O)Nc3nc4ccc(S(C)(=O)=O)cc4s3)CC2=O)cc1 (stereo not drawn),-4% (inactive)
11,COc1cc(C(=O)NCc2ccccc2)ccc1OC(F)F,2.29% (inactive)
12,Cc1cccc(NC2=C/C(=N/S(=O)(=O)c3cccs3)c3ccccc3C2=O)c1,22.8% (inactive)
13,Cc1ccc(S(=O)(=O)/N=C2\C=C(NS(=O)(=O)c3ccccc3)C(=O)c3ccccc32)c(C)c1,10.6% (inactive)
14,O=C1C=C(Nc2ccc(O)cc2)C(=O)c2ccccc21,24.1% (inactive)
15,O=S(=O)(/N=C(/Nc1ccccc1)c1ccccc1)c1cccs1,-0.58% (inactive)
16,Cc1ccc(NC2=C/C(=N/S(=O)(=O)c3cccs3)c3ccccc3C2=O)cc1,2.95% (inactive)
17,O=C1C=C(Nc2ccccc2)c2ccccc2C1=O,-0.21% (inactive)
18,Cc1ccc(NC2=C/C(=N/S(=O)(=O)c3cccs3)c3ccccc3C2=O)cc1C,-0.69% (inactive)
19,Cc1ccc(NC2=CC(=O)C(=O)c3ccccc32)c(C)c1,-11% (inactive)
20,O=C(C1CC(=O)N(c2ccc(F)cc2)C1)N1CCC(c2nc3ccccc3[nH]2)CC1 (stereo not drawn),-1.46% (inactive)
21,COc1ccc(-c2cc(C(=O)Nc3ccc(F)cc3F)no2)cc1,-13.1% (inactive)
